Bioassay records from PubChem BioAssay.
Shown are actives, neighbours in structure and some others; about 2.1% of the full set was active somewhere.
MazF activator = activators of E. coli MazEF toxin-antitoxin RNase, primary screen, biochemical, fluorescence, uHTS | 0.32% of 350,000 active | AID 504720, 2011 | Endoribonuclease toxin MazF (Escherichia coli (strain K12)), P0AE70 | activation, % at 20 µM | FAM/BHQ RNA-DNA oligo cleavage fluorescence, 5 h; in the data active = activation above about 50%
Target sequence (P0AE70 whole entry, looked up): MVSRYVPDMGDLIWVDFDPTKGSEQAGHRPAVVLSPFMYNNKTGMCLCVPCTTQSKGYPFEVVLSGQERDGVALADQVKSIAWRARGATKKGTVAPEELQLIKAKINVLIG
PrPC TRFRET = inhibitors of human cell surface prion protein PrPC, primary screen, cell-based, TR-FRET; Major prion protein (Homo sapiens), P04156; TR-FRET read-out; inhibition, % at 13.8 µM; 0.43% of 370,000 active; AID 720596, 2013; in the data active = inhibition above about 24%; note: 0% = median of the test wells and 100% = reference compound wells
PfHsp40 yeast = rescue of yeast from PfHsp40 toxicity, primary screen, S. cerevisiae, ATP luminescence | 0.68% of 340,000 active | AID 504582, 2011 | S. cerevisiae expressing PfHsp40, growth rescue | growth rescue, % at 12.5 µM; in the data active = growth rescue above about 28%, passing the limit was not always enough;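 note: yeast W303a lacking pdr1 and pdr3 grown in galactose medium; growth measured after three days at 30 °C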
BJeLR lethal = MLPCN primary cell-based screen for lethality selective to Ras in HRASV12 cells | AID 1554, 2009 | BJeLR (HRASV12) viability, CellTiter-Glo ATP luminescence, 48 h | 0.17% of 300,000 active | inhibition, % (test concentration not listed); in the data active = inhibition above about 50%
PrP 5UTR inh = inhibition of PrP 5' UTR reporter expression. cell-based PrP 5' UTR mRNA reporter, plate reader. inhibition, % (test concentration not listed). 0.35% of 340,000 active; in the data active = inhibition above about 52%; note: 0 = median of the neutral control wells
DUSP3 inh = VHR1 phosphatase inhibitors, primary screen, biochemical, absorbance, uHTS. Dual specificity protein phosphatase 3 (Homo sapiens), P51452. recombinant VHR phosphatase, pNPP absorbance. inhibition, % at 13.3 µM. 0.52% of 290,000 active. AID 1654, 2009; in the data active = inhibition above about 50%
Target sequence (P51452 whole entry, looked up): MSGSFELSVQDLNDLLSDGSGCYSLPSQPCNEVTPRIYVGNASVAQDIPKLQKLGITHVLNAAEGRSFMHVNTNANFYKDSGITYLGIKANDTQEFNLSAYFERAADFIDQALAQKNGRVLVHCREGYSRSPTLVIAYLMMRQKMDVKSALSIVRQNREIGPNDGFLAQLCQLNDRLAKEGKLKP
Active calls of the source: *; . = no result given.

SMILES	MazF activator	PrPC TRFRET	PfHsp40 yeast	BJeLR lethal	PrP 5UTR inh	DUSP3 inh
CCOc1ccc(OCC)c(NC(=O)c2nnn(CC(=O)Nc3cc(C)cc(C)c3)c2N)c1	-74.8	5.6	0.6	1.4	-21.4	-3.6
CCc1nc2c(OCCC3CCCCC3)cccn2c1N(C)C(=O)c1ccc(C)cc1	.	23.7	.	.	.	.
Cc1ccc(NC(=O)c2cc(=O)c3ccccc3o2)c(C)c1	2.4	-3.0	1.0	-8.0	-39.2	57.9*
COc1ccc(C(=O)COC(=O)C(C)N2C(=O)C3C4CCC(C4)C3C2=O)cc1 (stereo not drawn)	7.7	4.9	-0.3	1.2	-10.8	10.2
CCOc1ccccc1N1C(=O)NC(=O)/C(=C/c2ccc3c4c(cccc24)CC3)C1=O	-14.8	3.7	0.3	-3.9	-0.8	21.9
Cc1cccn2c(=O)c3cc(C(=O)NCc4ccc(F)cc4)c(=N)n(CC4CCCO4)c3nc12 (stereo not drawn)	12.5	-35.2	1.2	-4.2	-12.4	55.5*
NC(N)=NCCCS(=O)(=O)Nc1ccc(Nc2c3ccccc3nc3cc([N+](=O)[O-])ccc23)cc1	50.7*	-7.9	0.6	.	-44.0	.
C=CC[C@@H](Cc1ccc(F)cc1)C(=O)OC[C@@H]1CCCN1C(=O)[C@H](CC=C)CC(=O)N(CCO)Cc1ccccc1	3.6	5.9	36.6*	.	-18.2	.
C/C(=N/NS(=O)(=O)c1cccc([N+](=O)[O-])c1)c1c[nH]c2ccccc12	56.2*	-4.6	-0.3	8.0	-152.8	14.0
Cc1cc(NC(=O)CSc2nc(-c3ccc(Br)cc3)nc3c2c(=O)n(C)c(=O)n3C)no1	1.2	.	-0.5	-3.8	-16.5	0.5
COc1ccccc1NC(=O)NNC(=O)CCN1CCOCC1	-2.5	1.1	0.7	3.8	-18.0	56.7*
O=C1c2cccnc2-c2ncccc21	7.7	-6.0	1.7	0.5	0.6	27.6
Cc1cc(C(=O)NCC(=O)Nc2c(C)cccc2C)c(C)o1	-5.2	1.9	1.0	-6.1	12.0	1.6
CCCOc1ccc(NC(=O)CC2C(=O)N(C)C(=S)N2Cc2cccs2)cc1 (stereo not drawn)	97.0*	5.6	-0.9	7.3	-17.5	-7.5
CCOC(=O)[C@]12Cc3cc(Cl)ccc3[C@H]1N(Cc1ccccc1)C(=O)c1cc(OC)ccc12	.	17.3	.	.	.	.
C[C@H](O)[C@H]1CC[C@H]2[C@@H]3CCC4=CC(=O)CC[C@]4(C)[C@H]3CC[C@]12C	-0.2	-0.5	158.1*	7.5	7.0	4.7
O=c1c(Cc2ccc(Cl)cc2)c(O)ccn1Cc1ccccc1	8.2	5.4	0.2	2.6	-22.7	41.6
Cc1ccc(NC2(c3nnnn3-c3c(C)cccc3C)CCCCC2)cc1	-7.7	7.5	65.8*	1.0	-7.1	-11.0
CC1CCC2(CC1)NC(=O)N(CC(=O)Nc1cccnc1Cl)C2=O (stereo not drawn)	6.6	5.4	0.6	.	-33.4	.
CC12CC3OC3CC1CCC1C2CCC2(C)C1CCC21OCCO1 (stereo not drawn)	11.0	-4.2	3.5	.	-25.9	.
Cc1ccc(/C=C/C(=O)c2ccccc(=O)c2O)c(C)c1	-5.0	-7.0	183.4*	16.0	-9.1	-8.4
